Source: the supplement of paper PMC7156485

The compounds below were run on HCC1569 (assay: H1.0 immunofluorescence intensity relative to DMSO (% of DMSO); higher = stronger H1.0 induction, active = 140 or more). Conditions: concentration: 10 µM; 24 h.
Outline: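 Using 384-well plates with 800 cells per well in RPMI plus 10% FBS, HCC1569 and TDF cells were exposed to compounds at 10 µM, in triplicate, for 24 h at 37 °C. Imaging of six fields per well at ×10 followed H1.0 and DAPI staining. The reported quantity, H1.0 nuclear intensity or cell number, is a median of replicates given as percent of the plate control, and HCC1569 values were smoothed for positional effects.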
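Further: TDF is a line of transformed human dermal fibroblasts of mesenchymal origin.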

Structure (SMILES)	H1.0 immunofluorescence intensity
COc1cc2c(cc1OC)C1C(=O)c3ccc4c(c3OC1CO2)C=CC(C)(C)O4 (stereo unspecified) [Degeulin]	121 (inactive)
c1ccc(-c2[nH]ncc2-c2ccnc3ccccc23)nc1 [TGF-b RI Kinase Inhibitor]	110 (inactive)
CCCCCCCCCC(=O)NC(CN1CCOCC1)C(O)c1ccccc1.Cl (racemic)	109 (inactive)
CC1=C(C(=O)O)N2C(=O)C(NC(=O)C(N)c3ccccc3)C2SC1 (stereo unspecified) [Cephalexin hydrate]	96.5 (inactive)
Cc1cnc(NC(=O)C2=C([O-])c3ccccc3S(=O)(=O)N2C)s1.[Na+] [Meloxicam sodium]	97.1 (inactive)
Nc1ncnc2c1nc(Sc1ccc(Cl)cc1)n2C1OC2COP(=O)([O-])OC2C1O.[Na+] (stereo unspecified) [8-(4-Chlorophenylthio)-cAMP sodium]	85.1 (inactive)
CC1=C(CC(=O)O)c2cc(F)ccc2C1=Cc1ccc(S(C)(=O)=O)cc1 [Sulindac sulfone]	103 (inactive)
CCCCCC=CCC=CCC=CC=CC1CCCC(=O)O1 (racemic)	103 (inactive)
CC(CC(c1ccccc1)c1ccccc1)NC(C)(C)C.Cl (stereo unspecified) [N-(tert-butyl)-4,4-diphenyl-2-butanamine hydrochloride]	101 (inactive)
CCc1cc(CCC2(C3CCCC3)CC(O)=C(Cc3nc4nc(C)cc(C)n4n3)C(=O)O2)cc(CC)n1 (stereo unspecified)	104 (inactive)
CC(C)(CN1C(=O)C(Cl)=C(Cl)C1=O)CN1C(=O)C(Cl)=C(Cl)C1=O	124 (inactive)
Cl.Cl.N=C(N)c1ccc(N)cc1 [4-Aminobenzamidine dihydrochloride]	94.1 (inactive)
CC12CC3CC(C)(C1)CC(N)(C3)C2.Cl [Memantine hydrochloride]	98.3 (inactive)
O=C1c2ccccc2-c2n[nH]c3cccc1c23	138 (inactive)
O=C(NC1CCNCC1)c1[nH]ncc1NC(=O)c1c(Cl)cccc1Cl	117 (inactive)
NC(=O)c1ccc(-c2nc(-c3ccc4c(c3)OCO4)c(-c3ccccn3)[nH]2)cc1	136 (inactive)

Structure (SMILES)	H1.0 immunofluorescence intensity
CC12CCC(=O)C=C1CCC1C2C(O)CC2(C)C1CCC2(O)C(=O)COC(=O)CCC(=O)[O-].[Na+] (stereo unspecified) [Hydrocortisone 21-hemisuccinate sodium]	125 (inactive)
Cl.Cl.Cl.NCCC1CCCC(CCN)N1 (stereo unspecified) [MDL 26,630 trihydrochloride]	85.3 (inactive)
OCC(CO)(CO)NCC(O)Cn1c2ccc(Cl)cc2c2cc(Cl)ccc21 (stereo unspecified)	168 (active)
O=c1[nH]c(=O)c2nc3ccccc3nc2[nH]1 [Alloxazine]	92.1 (inactive)
COc1cc2nc(N3CCN(C(=O)C4CCCO4)CC3)nc(N)c2cc1OC (stereo unspecified) [Terazosin]	98.2 (inactive)
NCC1OC(OC2C(CO)OC(OC3C(O)C(N)CC(N)C3OC3OC(CN)C(O)C(O)C3N)C2O)C(N)C(O)C1O (stereo unspecified) [Neomycin]	91.8 (inactive)
CC(C)C1NC(=O)C(CCCCN)NC(=O)C(Cc2c[nH]c3ccccc23)NC(=O)C(Cc2ccc(O)cc2)NC(=O)C(C)N(C)C(=O)C(Cc2ccccc2)NC1=O (stereo unspecified) [Seglitide]	152 (active)
CCCCN1CCC(n2c(=O)[nH]c3ccccc32)CC1.O=C(O)C(=O)O [NS 521 oxalate]	98.3 (inactive)
COc1ccc(CCN(C)CCCC(C#N)(c2cc(OC)c(OC)c(OC)c2)C(C)C)cc1OC.Cl (racemic)	92.3 (inactive)
O=c1[nH]c(=O)n(C2CCCO2)cc1F (stereo unspecified) [Ftorafur]	103 (inactive)
O=C(O)CN(CCN(CC(=O)O)CC(=O)O)CCN(CC(=O)O)CC(=O)O [Diethylenetriaminepentaacetic acid]	94.6 (inactive)
CCCCCCCCC=CCCCCCCCCOCC(COP(=O)([O-])OCC[N+](C)(C)C)OC(C)=O (stereo unspecified)	98.3 (inactive)
Cc1nc(Nc2ncc(C(=O)Nc3c(C)cccc3Cl)s2)cc(N2CCN(CCO)CC2)n1 [Dasatinib]	171 (active)
CCCCCC(O)C=CC=CCCCCCCCC(=O)O (stereo unspecified)	101 (inactive)
CCCCCCCCCCCCCCC[C@@H](O)[C@@H](N)CO [(2S,3R)-2-amino-1,3-octadecanediol]	96.2 (inactive)
